Measured values reported in PubChem BioAssay AID463173 (ICCB-Longwood Screening Facility, Harvard Medical School, 2010).
Hit rate of the full screen: of about 52,000 compounds, about 4,300 (8.3%) were called active. Rule as the data show it: active = survival mostly below about 52% (no sharp cut-off); inactive = mostly above about 56%. Shown is part of a subset that was picked to be rich in actives.

system: DeltatarO mutant; assay: growth inhibition of S. aureus wild type versus tarO mutant, primary screen, teichoic acid synthesis inhibitors, RN4220, OD600 (AID 463173); settings: OD600, 18 h, hits give low values, screened at 18.75 µg/mL (by protocol)

Compound	survival
O=C(C1CCN(S(=O)(=O)c2ccc3c(c2)OCCO3)CC1)N1CCN(c2nc3ccccc3s2)CC1	109% (inactive)
CCC(=O)Nc1ccc(C)cc1-c1nc2ccccc2n(CC(=O)c2ccc(C)cc2)c1=O	68% (inactive)
Cc1ccc(OCCCCn2nnc3sc4c(c3c2=O)CCCC4)cc1	48% (active)
CC(=O)Nc1cc(OC(C)=O)c2nonc2c1OC(C)=O	29% (active)
COc1ccccc1C(=O)NCC(=O)O	76% (inactive)
C=Cc1ccc(Cn2nc(-c3ccc(C)c(S(=O)(=O)N(CC)CC)c3)ccc2=O)cc1	53% (inactive)
O=C(c1cccs1)N1CCCc2cc(NS(=O)(=O)c3cc(F)ccc3F)ccc21	73% (inactive)
COc1ccc(C(CC(=O)Nc2ccc(F)c(Cl)c2)N2Cc3ccccc3C2=O)cc1OC (stereo not given)	75% (inactive)
COc1ccc(-c2cc(C(F)(F)F)n3nc(C(=O)Nc4cc(C)ccc4C)cc3n2)cc1	70% (inactive)
CCCCCSc1nnc(-c2ccc(Br)cc2)o1	-1% (active)
Cc1ccc(COC(=O)c2[nH]c3c(c2C)C(=O)CC(c2ccc(N(C)C)cc2)C3)cc1 (stereo not given)	77% (inactive)
COc1ccc(NC(=O)Cn2c(=O)n(Cc3ccco3)c(=O)c3oc4ccccc4c32)cc1Cl	53% (inactive)
CCc1ccc(NC(=O)N2CCN(C(=O)c3nsc4ccccc34)CC2)cc1	87% (inactive)
CCn1c(SCC(=O)Nc2ccccc2C(=O)OC)nc2ccsc2c1=O	94% (inactive)
CC(C)c1nnc(N2C(=O)c3oc4ccccc4c(=O)c3C2c2ccccc2F)s1 (stereo not given)	64% (inactive)
CCOCCCNC(=O)C(=O)Nc1c2c(nn1-c1ccc(OC)cc1)CSC2	83% (inactive)
COC(=O)c1c(SCC(=O)Nc2ccccc2OC)[nH]c2ccccc2c1=O	55% (inactive)
Cc1ccc2c(c1)NC(=O)c1cccnc1O2	94% (inactive)
CCOC(=O)c1c(C)c(C(=O)NCCc2ccc(OC)cc2)c(C)n1C	99% (inactive)
Cc1nc2nc(SCC(=O)NC3CCC(C)CC3)nn2c(C)c1Cc1ccccc1 (stereo not given)	92% (inactive)
COC(=O)c1ccc(NC(=O)CC2C(=O)N(c3ccc(Cl)cc3)C(=O)N2Cc2cccs2)cc1 (stereo not given)	102% (inactive)
COc1ccc(N2CCN(C(CNC(=O)C(=O)NCc3ccc(C)cc3)c3cccnc3)CC2)cc1 (stereo not given)	61% (inactive)
Cc1ccccc1C(=O)Nc1sc2c(c1C(=O)N1CCC(C)CC1)CCCC2	58% (inactive)
Cc1ccc(-c2nc3nc(C)cc(Nc4ccccc4O)n3n2)cc1	75% (inactive)

Compound	survival
COc1cccc(-c2cc(C(=O)NCc3ccc(F)cc3)no2)c1	30% (active)
COc1cccc(NC(=O)c2oc3ccccc3c2NC(=O)c2ccccc2C)c1	43% (active)
Cc1ccccc1S(=O)(=O)Cc1ccc(C(=O)N2CCN(c3cccc(Cl)c3)CC2)o1	54% (active)
Cc1nc2c(C(=O)NCc3ccccc3Cl)cnn2c(C)c1Cc1ccccc1	79% (inactive)
Cc1ccc(C(=O)Nc2nnc(S(=O)(=O)N3CCOCC3)s2)cc1	68% (inactive)
COc1ccc(OC)c(S(=O)(=O)Nc2cc3c(C(C)=O)c(C)oc3c3ccccc23)c1	52% (inactive)
Cc1cc(-c2ccc(C)c(S(=O)(=O)Nc3cccc(C)n3)c2)on1	75% (inactive)
CCc1cccc(C)c1NC(=O)c1cc(C)nc2c1c(C)nn2-c1cccc(Cl)c1C	88% (inactive)
CCOc1ccc(C(=O)N2CC(=O)Nc3ccc(C)cc3C2c2ccc(F)cc2)cc1OCC (stereo not given)	67% (inactive)
O=C(O)c1cccnc1SCc1cccc(Cl)c1	79% (inactive)
Cc1ccccc1OCc1ccc(-c2nc(C#N)c(NCc3cccnc3)o2)o1	43% (active)
COc1ccc(-c2nsc(NC(=O)C(C)Oc3ccc(Cl)c(C)c3)n2)cc1 (stereo not given)	45% (active)
O=S(=O)(Nc1ccc(Br)cc1F)c1ccc2nc(-c3ccccc3)[nH]c2c1	72% (inactive)
COc1ccc(CNC(=O)c2ccc3nc(CCc4ccccc4)oc3c2)cc1	0% (active)
Cc1ccc(OCc2nc(-c3ccc(C(=O)NCCc4ccc(Cl)cc4)cc3)oc2C)cc1	84% (inactive)
CCSc1ncc(Cl)c(C(=O)N(Cc2ccccc2Cl)C2CCS(=O)(=O)C2)n1 (stereo not given)	83% (inactive)
CCc1ccc(-c2cn3c(n2)sc2cc(C(=O)NCCC4=CCCCC4)ccc23)cc1	70% (inactive)
O=C(NCCc1ccccc1)c1cc(Sc2cccc(Cl)c2)nc2ccccc12	88% (inactive)
Cc1cc(C)cc(NC(=O)CSc2nnc(COc3ccccc3Cl)o2)c1	12% (active)
Cc1nc(N2CCCC2)c2c(C(=O)N3CCN(c4ccccc4)CC3)c(C)oc2n1	81% (inactive)
Cc1ccc(Cl)cc1N1CCN(c2nc3ccccc3c3nc(-c4cccnc4)nn23)CC1	114% (inactive)
COc1cc(Nc2nc(SCc3ccc(Cl)cc3)nc3ccccc23)cc(OC)c1	91% (inactive)
COCCNC(=O)c1ccc2c(c1)NC(=O)C(CS(=O)(=O)Cc1ccc(F)cc1Cl)N2 (stereo not given)	130% (inactive)
O=C(NCc1ccc(F)cc1)C(=O)NCC(c1ccco1)S(=O)(=O)c1cccs1 (stereo not given)	8% (active)

Compound	survival
Cc1ccc(CNc2nc(-c3ccco3)nn2S(C)(=O)=O)cc1	113% (inactive)
CC(C)c1ccc(OC(=O)c2cc(-c3ccc(Cl)cc3)on2)cc1	98% (inactive)
Cc1ccc(CCNC(=O)C2COc3ccccc3C2)cc1 (stereo not given)	74% (inactive)
COc1ccc(-c2nnc(SCC(=O)Nc3ccc(C)c(Cl)c3)nc2-c2ccc(OC)c(OC)c2)cc1OC	135% (inactive)
Cc1ccc(S(=O)(=O)Nc2cc3c(cc2NCc2ccccc2)n(C)c(=O)n3C)cc1	73% (inactive)
Cc1ccc(S(=O)(=O)c2nnn3c2nc(NC2CCCCC2)c2sccc23)cc1	109% (inactive)
CCOc1ccccc1NC(=O)c1cc(=O)c2ccc(C)cc2o1	44% (active)
COc1ccc(Cl)cc1NC(=O)NCc1noc2ccccc12	35% (inactive)
CC(=O)c1c(C)n(-c2ccc(Cl)cc2)c2ccc(OC(=O)COc3ccccc3)cc12	63% (inactive)
CCc1cccc(CC)c1N(COC)C(=O)Cn1c(CC)nc2ccccc21	69% (inactive)
CS(=O)(=O)n1nc(-c2ccco2)nc1NCc1ccccc1Cl	61% (inactive)
CCCN(C(=O)c1coc(=O)c2ccccc12)c1ccccc1C	56% (active)
COc1ccc(CSc2nc3ccncc3n2CC(=O)Nc2ccc(C)c(F)c2)cc1	85% (inactive)
CCOc1ccc(Br)cc1CNCCSc1nnnn1-c1ccccc1	23% (active)
CCOc1ccccc1NC(=O)CCc1c(C)nn(-c2ccc(N3CCOCC3)nn2)c1C	80% (inactive)
COc1ccc(CCNc2nc(SCc3cccc(F)c3)nc3ccccc23)cc1OC	85% (inactive)
Cc1nn(CCCC(=O)NCc2ccccc2)c(=O)c2cc3sccc3n12	76% (inactive)
Cc1cc2c(cc3c(SCc4ccc(Cl)cc4)nnc(C)n32)o1	57% (inactive)
Cc1cccc(OCc2nc(CC(=O)Nc3ccc(C)c(C)c3)cs2)c1	85% (inactive)
Cc1c(Cl)cccc1-n1c(SCC(=O)NCc2ccccc2)nc2n[nH]c(C)c2c1=N	126% (inactive)
Cc1ccc(NC(=O)C2CCCN(c3cnccn3)C2)cc1Cl (stereo not given)	75% (inactive)
CCOC(=O)c1ccc(N2C(=O)c3n[nH]c(-c4cccs4)c3C2c2ccc(OC)cc2OC)cc1 (stereo not given)	76% (inactive)
COc1ccc(C)cc1N(C)C(=O)CCc1nc(-c2ccccc2F)no1	45% (inactive)
CCOC(=O)c1cccc(NC(=O)c2cc(S(=O)(=O)N3CCCCCC3)cn2C)c1	74% (inactive)

Compound	survival
CCc1ccc(CNC(=O)c2cc3cc(S(=O)(=O)N4CCCCC4)ccc3n2C)cc1	60% (inactive)
CCc1ccc(NC(=O)CSc2cn(CC(=O)N3CCOCC3)c3ccccc23)cc1	86% (inactive)
O=C(CCNS(=O)(=O)c1ccc2c(c1)CCCC(=O)N2)NCc1ccc(Cl)cc1	96% (inactive)
CCOCCCNC(=O)c1ccc(-n2c(-c3ccccc3)cc3c2CCCC3)cc1	69% (inactive)
CC(=O)N1CCOc2cc(S(=O)(=O)NCc3ccccc3Cl)c(Cl)cc21	76% (inactive)
Cc1ccc(CCNC(=O)c2c(C)nn(-c3ccc(F)cc3)c2-n2cccc2)cc1	67% (inactive)
CCc1cccc(C)c1NC(=O)c1ccc2c(c1)CCN2S(=O)(=O)c1ccc(Cl)cc1	67% (inactive)
Cc1ccc(-c2nc3ncccc3o2)cc1NC(=O)c1ccccc1Br	53% (inactive)
COc1cc(NC(=O)CSc2nc(-c3ccco3)cc(C(F)(F)F)n2)cc(OC)c1OC	54% (inactive)
COc1ccc(S(=O)(=O)c2c(Nc3c(C)cccc3C)sc(C(=O)c3ccc(F)cc3)c2N)cc1	98% (inactive)
Cc1cc(Cl)ccc1-n1c(CCC(=O)O)ccc1-c1cccs1	47% (active)
Cc1ccc2cc3cc(C(=O)N(C)c4ccccc4C)oc3nc2c1	53% (active)
CCCCSc1nc(O)c(CCC(C)C)c(=O)[nH]1	60% (inactive)
O=C(Cn1cc(SCc2c(F)cccc2Cl)c2ccccc21)N1CCCC1	74% (inactive)
CCOc1ccc(NC(=O)c2oc3ccccc3c2NC(=O)C2CCCCC2)cc1	103% (inactive)
Nc1ncnc2sc3c(c12)CCCC3	57% (inactive)
Cc1ccc(C)c(NC(=O)Cn2cnc3nc4c(cc3c2=O)CCCC4)c1	89% (inactive)
COC(=O)c1ccccc1NC(=O)Cn1c(CCC(=O)O)ccc1-c1cccs1	54% (inactive)
Cc1ccccc1N1CCN(S(=O)(=O)c2ccccc2)CC1	28% (active)
Cc1ccccc1CNc1nc(N(C)C)nc2c1cnn2C	72% (inactive)
O=C(c1cccn1-c1nnc(N2CCCC2)s1)N1CCN(c2ccc(F)cc2)CC1	118% (inactive)
CCOC(=O)c1c(NC(=O)CCCOc2ccc(C(C)(C)C)cc2)sc2c1CCCC2	14% (active)
CC(C)C(=O)NCC(c1ccc2c(c1)OCO2)N1CCN(c2ccccc2F)CC1 (stereo not given)	74% (inactive)
